Screens deposited in PubChem BioAssay by several laboratories.
Hits are enriched below; roughly 4% of the tested compounds scored in any of these assays.
TWEAK Fn14 block: TWEAK-Fn14 signaling inhibition. inhibition, % at 10 µM. 2% of 360,000 active. TWEAK-stimulated Fn14 reporter cells, luciferase luminescence, 8 h. AID 1159606; in the data active = inhibition above about 50%
EBV LMP1 NFkB: Epstein-Barr LMP1 NF-kappaB reporter inhibition; inhibition, % at 12.5 µM; 0.69% of 350,000 active; LMP1-induced NF-kappaB luciferase reporter cells, luminescence; AID 504558; in the data active = inhibition above about 41%;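 also: 0% = neutral control wells and 100% = reference inhibitor control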
TROY signal inh: inhibitors of TROY-dependent NF-kB signaling; inhibition, % at 10 µM; Q293 LMP1-TROYcd NF-kB luciferase reporter, 4 h; AID 1347056; 0.98% of 360,000 active;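 active = compounds whose plate-normalised and pattern-corrected inhibition of the luciferase reporter signal at the single screening dose is 50% or more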
HIF-2a inh: blocks HIF-2a reporter activity. 786-0 RCC cells HIF-2a reporter, luciferase luminescence, overnight. inhibition, % at 18.8 µM. 0.72% of 360,000 active. AID 624352;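 active = inhibition of the luminescence signal of 40% or more relative to plate controls, in a single-dose primary screen at 18.75 µM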
MITF TRPM1 inh: inhibitors of MITF-driven TRPM1 promoter in melanoma cells. SK-MEL-5 TRPM1 promoter luciferase, 24 h. inhibition, % at 12.5 µM. 0.83% of 330,000 active;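 active = mean inhibition across replicates of 60% or more, whatever share of single replicates reaches that level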
Peg3 promoter: reduces Peg3 promoter-driven luciferase expression in HeLa. HeLa PEG-Prom luciferase reporter, luminescence, overnight. inhibition, % at 20 µM. 1.7% of 360,000 active. AID 588405;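 active = inhibition of at least 50% at 20 µM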
The depositor's hits bear a star; . = not tested or not shown.

SMILES	TWEAK Fn14 block	EBV LMP1 NFkB	TROY signal inh	HIF-2a inh	MITF TRPM1 inh	Peg3 promoter
CN(C)CCNc1nc2sc3c(c2c(=O)n1CCc1ccccc1)CCCCC3	-48.5	-8.7	-97.2	-83.6	89.8*	107.6*
Cc1ccccc1N1C(=O)CC(Sc2nnc(-c3ccccc3)o2)C1=O (stereo not given)	-5.5	-5.5	1.8	-40.1	10.0	95.3*
COc1cc(-c2ccc3c(=O)c4ccccc4sc3c2)cc(OC)c1OC	-10.2	9.7	-91.7	-92.4	-62.6	-58.9
O=C(CSCC(=O)Nc1ccccc1)N/N=C/c1c(O)ccc2ccccc12	11.9	51.4*	6.5	5.4	69.1*	52.0*
COc1ccc(OC)c(CCNC(=O)CCC(=O)N2CCOc3ccc(C)cc32)c1	6.3	-8.9	3.3	12.2	6.4	10.0
Cc1ccc(NC(=O)CSc2ncnc3ccccc23)cc1S(=O)(=O)N1CCCCC1	72.2*	19.3	35.1	21.4	16.7	12.1
Cc1cc(Cl)cc2c1NC(=O)[C@]21[C@@H]2C(=O)N(Cc3ccccc3)C(=O)[C@@H]2[C@@H]2CCCN21	10.3	-2.1	-6.5	15.0	-6.4	26.1
Cc1cccc(NC(=O)c2onc3c2CCCC3)n1	79.9*	31.0	52.2*	13.8	32.1	29.5
Cc1ccc(S(=O)(=O)NCC(=O)OC(C)C(=O)NC2CCCCC2C)cc1C (stereo not given)	2.6	-4.1	14.5	-0.9	0.4	10.4
CC(=O)c1c[nH]c(C(=O)Nc2ccc(N3CCCCCC3)cc2)c1	69.0*	7.1	22.3	-46.8	9.9	-76.3
COc1cc(OC)cc(C(=O)N[C@H](C(=O)OCC(=O)c2ccc3c(c2)NC(=O)CO3)C(C)C)c1	-8.0	-22.0	8.6	17.7	10.8	0.7
Cc1cc(/C=C(\C#N)C(=O)NCCc2c[nH]c3ccccc23)c(C)n1C	-5.3	3.1	-14.2	-1.8	-3.3	-6.5
COc1cccc(N2CCN(C(=O)c3ccccc3SCC(=O)NCc3ccco3)CC2)c1	6.8	1.5	-4.5	-19.2	-2.4	-7.8
CCC(c1nnnn1-c1ccc2c(c1)OCCO2)N1CCN(C/C=C/c2ccccc2)CC1 (stereo not given)	58.4*	.	26.7	-14.1	.	12.2
CC(=O)Nc1ccc(NC(=O)Cc2ccc(-c3ccccc3)cc2)cc1	-14.8	0.9	5.4	3.4	2.3	1.7
Cc1ccc2nc(Cl)c(/C=N/Nc3ccc(C(=O)O)cc3)cc2c1	51.0*	-7.5	26.2	-215.6	-60.3	-211.8
O=C(Nc1cccc2ncccc12)c1ccc2c(c1)OCCO2	82.9*	9.0	.	-49.3	-5.4	-54.3
COc1ccccc1CNC(=O)COc1cc(O)c2c(c1)OC(C)(C)CC2=O	-19.6	.	1.5	-25.8	.	-2.6
CC1=C(C(=O)OCc2ccc3c(c2)OCO3)C(c2ccccc2OCc2ccccc2)NC(=O)N1 (stereo not given)	40.8	-4.0	32.6	29.1	9.6	14.8
Cc1c(-c2ccccn2)c(=O)[nH]n1-c1ccc(F)cc1	50.8*	2.3	30.0	-78.8	1.6	-106.9
O=C(COC(=O)c1ccc(S(=O)(=O)N2CCCC2)cc1)NCc1ccco1	23.1	-5.1	20.2	8.4	-5.5	6.7
COc1cc(NC(=O)c2cccc([N+](=O)[O-])c2)ccc1NC(=O)c1ccco1	-33.2	10.1	13.1	-41.8	-12.6	-17.6
COc1ccc(N2CC(C(=O)NCc3n[nH]c(=O)c4ccccc34)CC2=O)cc1 (stereo not given)	-9.5	6.9	-1.5	18.8	5.0	16.2
C[C@@H](O)CNC(=O)c1[nH]cnc1C(=O)Nc1ccc(CNC(=O)OC(C)(C)C)cc1	-53.9	6.6	11.4	10.5	.	27.7
CCOC(=O)c1c(N2C(=O)C=CC2=O)sc(C)c1C	-0.1	19.8	4.7	46.8*	60.8*	105.1*
SMILES	TWEAK Fn14 block	EBV LMP1 NFkB	TROY signal inh	HIF-2a inh	MITF TRPM1 inh	Peg3 promoter
COC(=O)c1ccccc1C(=O)N(Cc1cccnc1)CC1CCCN(C2CCCCC2)C1 (stereo not given)	-0.6	-1.2	-14.7	-10.9	13.2	-27.3
Oc1ccc2ccccc2c1N=Nc1ccccc1F	-9.4	-15.8	-52.2	-120.8	16.4	-90.0
Cc1ccc2c(c1C)-c1c(ccc(C)c1C)C(=O)C2=O	85.8*	0.2	61.4*	66.0*	107.5*	95.1*
COc1cc(OC)cc(C(=O)N2CCC(N3CCN(c4ccccc4OC)CC3)CC2)c1	52.9*	-20.8	52.1*	15.3	-3.9	2.7
Cn1c(C(=O)Nc2ccc3c(c2)OCCO3)cc2c(=O)n(C)c3ccccc3c21	64.9*	-41.4	21.7	-45.8	-6.5	49.9
C[C@H](NC(=O)c1ncn2c1c(=O)[nH]c1ccc(Br)cc12)c1ccccc1	-37.4	-56.7	10.8	9.2	.	100.3*
Cc1nn(-c2nc3ccccc3[nH]2)c(N)c1-c1ccccc1	68.3*	-54.6	-71.9	-239.4	-65.0	-384.6
Brc1ccc(-c2ncc(-c3ccccc3)cn2)cc1	52.4*	-24.2	-9.1	-221.6	-31.0	-269.8
N#Cc1ccccc1NC(=O)C1SC(=Nc2ccccc2)C(C(=O)Nc2ccc(Cl)cc2)=C1N (stereo not given)	-6.9	32.0	46.6	-9.5	72.2*	26.5
O=[N+]([O-])c1ccc(Sc2cccc[n+]2[O-])c2nonc12	93.8*	4.0	86.3*	91.4*	100.3*	111.1*
CCN(C(=O)COC(=O)Cc1cccc2ccccc12)C1CCS(=O)(=O)C1 (stereo not given)	-12.6	2.4	10.1	15.0	-0.5	8.8
Cc1ccccc1N=C(c1ccccc1)C1C(=O)c2ccccc2C1=O	26.2	.	41.8	-27.9	.	1.8
COc1cccc2c1OC1(C)CC2NC(=O)N1c1cccc(C(=O)Nc2ccc3c(c2)OCCO3)c1 (stereo not given)	82.7*	8.2	30.9	-15.8	3.4	-15.7
O=C(N/N=C/c1c(O)ccc2ccccc12)c1ccc[n+](CCO)c1	0.8	13.2	11.0	21.0	4.3	4.5
CCCC1Cc2c(sc3nc(SC)nc(N)c23)CO1 (stereo not given)	68.1*	6.0	-23.8	-20.4	-8.5	-22.1
Cc1ccccc1-c1cc2nc(NCc3ccc(N(C)C)cc3)n(C)c(=O)c2s1	23.5	.	-34.0	-171.6	.	-94.3
Oc1ccc(Br)cc1-c1cc(-c2ccccc2)n[nH]1	-0.6	-10.3	3.0	-160.3	-0.5	-75.0
COc1cc(/C=C(\C#N)c2nc3ccccc3n2C)cc(OC)c1O	38.7	1.2	-8.7	-4.2	16.9	11.6
Cc1cc2nc(-c3ccc(SCC(=O)Nc4ccc(S(=O)(=O)N5CCCC5)cc4)nc3)[nH]c2cc1C	-29.1	-30.9	-35.5	-193.5	-28.4	-78.0
Cc1cc(NC(=O)Cn2cc([N+](=O)[O-])cn2)no1	-4.0	-7.5	88.2*	2.0	2.2	-6.8
O=C1CC(c2ccc(O)c(O)c2)Oc2c1ccc(O)c2O (stereo not given)	62.1*	0.4	-3.3	13.4	-7.9	-21.0
CCN(CC)S(=O)(=O)c1ccc(N2CCOCC2)c(NC(=O)c2cccc3ccccc23)c1	-11.4	-2.8	5.8	10.8	9.8	34.2
O=C(Nc1ccc(-c2nc3ccccc3[nH]2)cc1)C1CCCO1 (stereo not given)	73.2*	2.9	32.8	-71.3	7.4	-50.1
CCOc1ccc(/C=C/c2c([N+](=O)[O-])c(=O)n(C)c(=O)n2C)cc1	21.0	6.7	10.4	25.0	16.2	4.2
O=C(COC(=O)c1ccccc1NS(=O)(=O)c1cccs1)NCC12CC3CC(CC(C3)C1)C2	29.7	-11.5	60.5*	8.1	5.2	15.1
O=C(O)CCN1C(=O)C2C3c4ccccc4C(c4ccccc43)C2C1=O (stereo not given)	-2.8	50.2*	6.3	11.3	10.1	9.7
